Screening data (PubChem)
Most compounds without a hit are left out; they make up all but 1.4% or so of the library.
E coli Lon inh: inhibitors of E. coli Lon protease, primary screen, biochemical, fluorescence polarization | hit rate 0.42% among 360,000 | AID 602123, 2011 | purified E. coli Lon protease | inhibition, % at 7.94 µM | P0A9M0; in the data active means inhibition above about 13%, passing the limit was not always enough;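 further: 0% = enzyme with probe and DMSO and 100% = no enzyme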
MCL1 BIM primary: inhibitors of MCL1 binding to BIM-BH3, primary screen, biochemical, fluorescence polarization; Induced myeloid leukemia cell differentiation protein Mcl-1 (Homo sapiens), Q07820; GST-MCL1 / FITC-Bim-BH3 fluorescence polarization; inhibition, % at 10.9 µM; hit rate 0.68% among 320,000; AID 2057, 2009;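 active means inhibition above the mean inhibition of all tested compounds plus 3 SD, set per campaign, cut at about 40% in these data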;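 further: 0% = DMSO wells and 100% = unlabeled Bim-BH3 peptide control; higher means more loss of mP so more displacement of Bim peptide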
MEX-5 binding: MEX-5 zinc finger RNA-binding disruptors – biochemical, C. elegans, fluorescence polarization, MLPCN library, primary screen; Zinc finger protein mex-5 (Caenorhabditis elegans), Q9XUB2; MEX-5/FITC-TCR2 RNA binding; stronger effect = lower value; activity score (negative = inhibition of binding), % at 10 µM; hit rate 0.38% among 300,000; AID 1832, 2009;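 active means inhibition past about -25% in most replicates, and total fluorescence under double the plate's negative control median, limit read from the data; inconclusive means replicates evenly split on the limit, or fluorescence at least double controls; inactive means too little inhibition in most replicates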;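 further: 0% = DMSO and -100% = 5 µM competing unlabeled TCR2 RNA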
GLD-1 TGE inh: GLD-1/TGE RNA complex disruptors, primary screen, biochemical, fluorescence polarization; purified GLD-1 + fluorescein TGE RNA; inhibition, % at 5.96 µM; hit rate 0.44% among 320,000;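 active means percent inhibition above a per-plate cutoff, the plate mean of test compounds plus 3 SD, cut at about 30% in these data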;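 further: 0% = DMSO wells with GLD-1 and probe and 100% = wells lacking GLD-1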
Target sequence (Q17339 whole entry, looked up): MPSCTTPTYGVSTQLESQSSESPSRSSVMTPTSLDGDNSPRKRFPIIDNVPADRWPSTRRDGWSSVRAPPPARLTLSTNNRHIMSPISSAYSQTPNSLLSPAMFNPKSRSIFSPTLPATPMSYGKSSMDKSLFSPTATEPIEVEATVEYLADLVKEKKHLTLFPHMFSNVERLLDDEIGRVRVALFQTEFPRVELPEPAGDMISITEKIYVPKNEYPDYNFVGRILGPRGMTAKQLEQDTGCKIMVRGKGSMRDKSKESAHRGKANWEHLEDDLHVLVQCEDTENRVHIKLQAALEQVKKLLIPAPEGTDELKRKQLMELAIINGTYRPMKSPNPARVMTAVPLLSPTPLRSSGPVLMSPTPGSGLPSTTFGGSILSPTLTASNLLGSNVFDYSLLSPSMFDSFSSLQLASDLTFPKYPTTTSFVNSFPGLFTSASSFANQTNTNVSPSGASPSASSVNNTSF
Bcl-xL primary: inhibitors of human Bcl-xL, primary screen, biochemical, fluorescence polarization, HTS; Bcl-2-like protein 1 (Homo sapiens), Q07817; GST-Bcl-xL / FITC-Bim BH3 peptide fluorescence polarization; inhibition, % at 10.9 µM; hit rate 0.7% among 320,000;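 active means inhibition above the mean of all tested compounds plus 3 SD, cutoff set per campaign, cut at about 30% in these data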;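 further: 0% = DMSO wells and 100% = unlabeled Bim-BH3 peptide competitor; inhibitors lower millipolarization by displacing the labeled peptide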
eLon confirm: E. coli Lon protease inhibitor retest, confirmation, biochemical, fluorescence polarization | hit rate 31% among 1,400 | shares compounds with E coli Lon inh | purified E. coli Lon | AID 602230, 2012 | inhibition, % at 7.94 µM; in the data active means inhibition above about 16%;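 further: 0% = enzyme with probe and DMSO and 100% = no enzyme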
An asterisk follows results filed as active; ? = inconclusive; . = not tested or not shown.

SMILES	E coli Lon inh	MCL1 BIM primary	MEX-5 binding	GLD-1 TGE inh	Bcl-xL primary	eLon confirm
COc1ccc2cc(C(C)=O)c(=O)oc2c1	-1	-5	0	-3	2	.
O=C(CNC(=O)c1cccc(F)c1)N/N=C/C=C/c1ccccc1	17*	1	-1	-4	2	3
CC1(C(=O)Nc2ccc3c(c2)OCO3)CCN1C(=O)c1ccco1 (stereo unspecified)	4	.	.	.	.	.
COC(=O)CCC(=O)OC1(C)C(=O)C=C2C=C(C3CC3)N(CCCCO)C=C2C1=O (stereo unspecified)	-20	19	1	16	22	.
CCOc1ccc(CCN2C(=S)N([C@@H](Cc3ccc(O)cc3)CN3CCC[C@@H]3CN3C(=S)NC[C@@H]3CC(C)C)C[C@@H]2CC(C)C)cc1	-1	.	.	.	.	.
CCCN(CC(=O)Nc1cc(C)on1)CC(=O)Nc1ccccc1C	60*	0	.	5	-6	0
Cc1cc(C)c2c(c1)-c1cc(C)nn1C(c1ccc3c(c1)OCO3)N2 (stereo unspecified)	21*	4	2	8	4	-1
CN(C)CCn1c(=O)n(Cc2ccccc2)c(=O)c2c3c(sc21)CCCCC3	-1	11	0	3	7	.
Cc1cc2cc(CNC(=O)Nc3cccc(Cl)c3)ccc2n1C	40*	9	-2	16	14	45*
COCCCNC(=O)c1ccc2sc([C@@H]3O[C@H](CO)[C@H](O)[C@H](O)[C@H]3O)nc2c1	1	.	.	.	.	.
COC(=O)N1C2CCCCC2=NN(c2ccccc2)N1C(=O)OC (stereo unspecified)	-3	.	.	.	.	.
COc1ccc(-n2ncc3c2CC(C)(C)CC3NC(=O)CSc2ccccn2)cc1 (stereo unspecified)	9	6	0	-7	2	.
C=CCOn1c(=O)c(-c2cc3ccccc3o2)[n+]([O-])c2ccccc21	17*	39	-27*	7	45*	-213
COc1ccc(NC(=O)NS(=O)(=O)c2ccc(C)cc2)cn1	87*	.	-50*	.	.	28*
O=C1C(=O)c2ccccc2C(O)=C1CCCCl	77*	1	0	1	5	5
CCOC(=O)C1=C(COC(=O)Cc2c(F)cccc2Cl)NC(=O)NC1C (stereo unspecified)	24*	-15	.	1	-6	-1
CN1C(=O)CC(Nc2cccc3cccc(N)c23)C1=O (stereo unspecified)	21*	15	-1	2	9	8
O=C(Cc1ccc(Br)cc1)N1CCN(c2ccccc2O)CC1	24*	-3	1	8	3	3
COc1ccc(C(=O)OCC(=O)Nc2ccc(F)c(F)c2)cc1OC	14*	2	1	-1	10	-4
CC(C)c1onc(C(=O)Nc2cccnc2Cl)c1[N+](=O)[O-]	19*	11	1	-1	4	-17
COc1ccc(CCNC(=O)Nc2nc(C(N)C3CCCCC3)cs2)cc1OC (stereo unspecified)	-6	.	.	.	.	.
C=CCOc1ccccc1CNc1ccc2[nH]c(=O)[nH]c2c1	25*	1	-1	-3	7	-3
Cc1cc2cc(CNC(=O)c3ccc(S(=O)(=O)N4CCOCC4)cc3)ccc2n1C	24*	16	-1	23	11	3
Cc1ccc(NC(=O)c2cc(-c3ccc(C)o3)nc3ccccc23)cc1	-12	13	0	5	8	.
Cc1nc2ccccc2n1/N=C/c1ccc([N+](=O)[O-])o1	-11	5	8	6	6	.
CN1C[C@@H]2[C@@H]3C(=O)N(Cc4ccccc4)C(=O)[C@@H]3[C@](C)(C1=O)N2C(=O)c1ccc(Cl)cc1	2	.	.	2	.	.
CCc1[nH]nc2c1C1(CCN(C(=O)c3ccccc3)CC1)C(C#N)=C(N)O2	-1	-1	-2	-4	2	.
Nc1ccc2c(c1)-c1ccccc1S(=O)(=O)N2	17*	38	-41*	19	29	-13
CC(=O)c1c(-c2ccccc2)c2cc(Cl)ccc2n(C)c1=O	-10	0	-1	0	0	.
